A selection: hits, their analogues and other compounds. The true share with any hit is near 2.4%.
D2 ag-1 = agonists of human D2 dopamine receptor | P14416 | HEK293 T-REx D2 cells, calcium flux agonist mode | activation, % at 2 µM | actives 0.53% (n = 340,000) | AID 485358;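 active = activation over 3 SD above normal in the single-dose calcium agonist read, cut at about 30% in these data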; note: 0% is about no effect
Target sequence (P14416 whole entry, looked up): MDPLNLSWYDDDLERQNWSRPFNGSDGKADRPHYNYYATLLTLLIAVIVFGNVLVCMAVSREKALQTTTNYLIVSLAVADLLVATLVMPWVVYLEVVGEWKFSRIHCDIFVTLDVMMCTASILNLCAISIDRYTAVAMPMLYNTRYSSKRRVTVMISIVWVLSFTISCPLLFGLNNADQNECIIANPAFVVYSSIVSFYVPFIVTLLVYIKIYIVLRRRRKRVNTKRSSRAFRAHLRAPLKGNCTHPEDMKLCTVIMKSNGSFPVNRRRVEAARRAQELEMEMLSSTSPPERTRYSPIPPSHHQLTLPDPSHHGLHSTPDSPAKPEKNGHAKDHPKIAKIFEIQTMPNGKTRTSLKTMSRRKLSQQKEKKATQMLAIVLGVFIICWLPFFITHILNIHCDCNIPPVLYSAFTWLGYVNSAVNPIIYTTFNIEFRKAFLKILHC
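Agonism is scored from calcium flux in a force-coupled, inducible HEK293 cell line expressing D2, read kinetically for 180 s after compound addition against dopamine controls.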
D2 PAM-1 = positive allosteric modulators of human D2 dopamine receptor; P14416; HEK293 T-REx D2, calcium flux, EC20 dopamine potentiation; potentiation, % at 10 µM; actives 0.34% (n = 340,000); AID 485347;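 active = potentiation over 3 SD above the plate norm, cut at about 30% in these data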; note: 0% is about no effect
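Potentiation of an EC20 dopamine calcium response measured kinetically over 180 s, after a preceding 180 s compound-only read flagging agonists. Cells: inducible Hek293 Trex D2 line, 4000/well, cultured overnight at 30 C before dye loading.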
D2 ag-2 = human D2 receptor agonism in beta-arrestin assay; actives 0.084% (n = 360,000); AID 624465; DiscoveRx PathHunter D2 beta-arrestin, luminescence, 90 min; 100% = 57 uM dopamine signal; activation, % (no concentration beside the values); P14416; in the data active = activation above about 40%; inconclusive = between about 15% and that limit
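DiscoveRx PathHunter D2 beta-arrestin cells (2,100/well) attached overnight, then compound-stimulated 90 min at 37 C in HBSS/10 mM HEPES/0.1% Tween-20 buffer; beta-galactosidase complementation read by luminescence after 1 h at ambient temperature. Dopamine 57 uM final (EC100) as control.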
D2 PAM-2 = potentiates the human D2 dopamine receptor allosterically. P14416. DiscoveRx D2 beta-arrestin cells, luminescence, 90 min; 100% = 57 uM dopamine signal. potentiation, % (test concentration not listed). actives 0.23% (n = 360,000); in the data active = potentiation above about 50%; inconclusive = mostly about 30% to 49%
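PathHunter D2 cells, attached overnight at 37 deg C, received compound in DMSO plus dopamine at EC20 (50 nM final) for 90 min at 37 deg C. Beta-arrestin recruitment was read as luminescence after 1 h with detection reagent at ambient temperature.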
D2 antag = antagonizes the human D2 dopamine receptor; HEK293 TREx D2 cells, calcium flux, dopamine EC80; inhibition, % at 10 µM; P14416; actives 2% (n = 340,000); AID 485344; in the data active = inhibition above about 30%; inactive = below that, where a call was filed; note: 0% is about no effect
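In this primary screen, negative modulation is detected by tracking calcium flux after an EC80 dopamine challenge in inducible HEK293 T-REx D2 cells preexposed to test compound for 180 s.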
Starred values were filed as active, the others as inactive; ? = inconclusive; . = not tested or not shown.

SMILES | D2 ag-1 | D2 PAM-1 | D2 ag-2 | D2 PAM-2 | D2 antag
O=C(c1ccsc1)N1CCCC(N2CCN(c3ccccc3F)CC2)C1 (stereo not drawn) | 12 | -11 | 1 | -31 | 0
CCOc1cc(Cl)c(NC(=O)CC)cc1OCC | 0 | -21 | -1 | 12 | 71*
CC1(c2ccccc2Cl)NC(=O)N(CC(=O)Nc2ccc(N3CCOCC3)cc2)C1=O (stereo not drawn) | . | . | 0 | 0 | .
O=C1CCCN1CCCN=c1c([N+](=O)[O-])nn(-c2ccc(Cl)cc2)n1O | . | 6 | 9 | 52* | .
CCC1(c2ccc(F)cc2)NC(=O)N(CC(=O)c2ccc[nH]2)C1=O (stereo not drawn) | 1 | . | -3 | -13 | 30*
O=C(CCSCCC(=O)NCc1ccccc1)NCc1ccccc1 | 1 | 0 | -2 | 10 | 11
COc1cccc(OCCNCc2ccccc2)c1 | 2 | -30 | -1 | -13 | 41*
C=CCN1C(c2ccc(Br)cc2)=CS/C1=C(\C#N)c1nnc(N2CCOCC2)n1-c1ccccc1 | . | . | 1 | -9 | .
CCCCOc1cccc(C(=O)N(Cc2sccc2C)C2CCS(=O)(=O)C2)c1 (stereo not drawn) | 1 | -6 | . | . | .
CCOc1ccccc1N1CCN(Cc2cn[nH]c2-c2ccc(F)cc2)CC1 | 22 | -22 | -2 | -4 | 81*
CSc1ncccc1C(=O)Nc1ccc(OC(F)(F)F)cc1 | 1 | -4 | -1 | -1 | -21
OC(c1ccccc1)(c1nc(-c2ccc(Cl)cc2)cs1)C(F)(F)F (stereo not drawn) | . | . | 4 | -3 | .
CCCc1cc(=O)[nH]c(SCc2nc(-c3ccc(OC)cc3)no2)n1 | 0 | . | . | . | .
COc1ccc(Nc2c(-c3ccc(C)o3)nc3cc(C)ccn23)cc1 | . | 15 | . | . | .
O=C(c1cc2ccccc2o1)N1CCN(C/C=C/c2ccccc2)CC1 | -2 | -33 | -3 | -36 | 77*
Fc1ccc(-c2nn(-c3ccc(Cl)cc3)c3c2cnc2ccc(F)cc23)cc1 | 2 | 1 | . | . | .
CCC(CO)Nc1ncnc2c1cnn2-c1ccc(C)cc1 (stereo not drawn) | 0 | -6 | . | . | .
CC(C)CCn1c(=O)c2cccnc2n(CC(=O)Nc2ccc(F)cc2)c1=O | 0 | 5 | . | . | .
COc1ccc(N2C(=O)C(CC(=O)Nc3ccc(F)cc3)N(CCC3=CCCCC3)C2=O)cc1 (stereo not drawn) | 0 | -25 | . | . | .
CCOC(=O)CNC=C(C(=O)OCC)C(=O)OCC | -1 | 15 | -2 | 8 | -4
O=S(=O)(c1ccc2c(c1)OCO2)N1CCN(c2nnnn2-c2ccccc2)CC1 | 1 | 26 | -4 | -7 | 36*
CC(C)C1Nc2ccc(S(N)(=O)=O)cc2C2C=CCC21 (stereo not drawn) | 1 | 2 | 5 | 52* | 16
CCOC(=O)c1[nH]c(C)c(C(=O)NCCc2ccccc2)c1C | 0 | -6 | . | . | .
COc1ccc(CNC(=O)C2CCCN(S(=O)(=O)c3ccc(-n4cnnn4)cc3)C2)cc1 (stereo not drawn) | 1 | -16 | -3 | 3 | 36*
Cc1ccc(C(=S)N2CCN(Cc3ccccc3)CC2)s1 | 0 | -32 | 4 | -9 | 50*
SMILES | D2 ag-1 | D2 PAM-1 | D2 ag-2 | D2 PAM-2 | D2 antag
COc1ccc(-c2nnc(NC(=O)c3ccccc3C)o2)cc1 | -1 | -1 | -3 | -2 | 51*
CN(Cc1ccccc1)C(=O)c1ccc(NC(=O)c2ccccc2)cc1 | 0 | 37* | -2 | -11 | -17
CCOC(=O)c1c(NC(=O)/C=C/c2ccc(C(C)C)cc2)sc2c1CCC2 | 1 | 5 | . | . | .
Brc1cccc(OCCN2CCCCC2)c1 | 0 | -21 | -3 | -19 | 48*
O=C(COC(=O)c1cccnc1)Nc1cccc2ccccc12 | 0 | 2 | -7 | -5 | 32*
COc1ccc(N(C(=O)CNC(=O)c2ccco2)C(C(=O)NC2CCCCC2)c2cccnc2)cc1 (stereo not drawn) | 1 | 20 | 2 | 0 | 38*
COc1cc(NC(=O)COC(=O)CCc2cc(OC)c(OC)c(OC)c2)cc(OC)c1 | 1 | 6 | 1 | 0 | 13
COc1ccc(NC(=O)CC2SC(N3CCOCC3)=NC2=O)c(OC)c1 (stereo not drawn) | . | . | 2 | -5 | .
Cc1ccc(-c2noc(CCC(=O)NCc3ccco3)n2)cc1 | 0 | 6 | 0 | -1 | 60*
Cc1ccc(C(=O)N/C(N)=N/c2nc3ccccc3o2)cc1 | 0 | 8 | -2 | 1 | 53*
CC(=O)Nc1nonc1-c1nnc(SCC(=O)Nc2cccc(F)c2)n1-c1ccccc1 | -1 | 14 | . | . | .
NNC(=O)CN1C(CN2CCOCC2)=Nc2ccc(Br)cc2C1c1ccccc1 (stereo not drawn) | 1 | -24 | 0 | -13 | 83*
CC1=CC(C)(C)Nc2ccc(OC(=O)CN3C(=O)c4ccccc4C3=O)cc21 | -2 | 5 | 15 | 113* | 1
COc1ccc(CCN2C(=O)CC(N3CCN(S(=O)(=O)c4ccccc4)CC3)C2=O)cc1 (stereo not drawn) | 0 | 31* | 0 | -26 | 8
Cc1oc(C)c2c(=O)cc(-c3ccc4c(c3)OCO4)cc(OC(=O)c3ccccc3Br)c12 | 0 | 8 | . | . | .
CCOc1cccc(-c2c(C(=O)N/N=C/c3cccs3)nnn2-c2nonc2N)c1 | 9 | 14 | -1 | -6 | 32*
CCN(CC)S(=O)(=O)c1ccc(C)c(C)c1 | -1 | -7 | -2 | -9 | -15
Cc1cc(OCCCSc2nc(-c3ccc(C(C)(C)C)cc3)nc3cc(=O)[nH]n23)ccc1Cl | 0 | 11 | . | . | .
Cn1nnc(NC(=O)CSc2nnnn2-c2ccc(F)cc2)n1 | . | . | 0 | -3 | .
CCOc1ccccc1CNC(=O)C1CCN(c2nnc(-n3c(C)ccc3C)s2)CC1 | 0 | 0 | . | . | .
CN1CCN(c2nc3c(c(=O)n(C)c(=O)n3C)n2Cc2ccc(Cl)cc2)CC1 | 0 | -6 | -1 | -5 | -6
COc1ccccc1N1CCN(C2CCCN(Cc3cccc(O)c3)C2)CC1 (stereo not drawn) | 1 | -19 | -2 | -2 | 49*
O=c1c2c(nc(NCCO)n1CC1CCCCC1)-c1ccccc1CC21CCCC1 | 1 | 16 | -4 | -4 | 8
CCN(CC(=O)Nc1cc(Cl)ccc1C)C(=O)C1CC1 | 0 | 7 | -1 | -3 | 56*
O=C(N/N=C/C=C/c1cccc([N+](=O)[O-])c1)c1ccncc1 | -1 | -9 | 1 | -2 | 3
